Source: PubChem
PPARg SRC2 recr = PPARgamma-driven SRC-2 recruitment agonism; P37231; PPARgamma LBD-SRC-2 recruitment, biochemical; activation, % at 8 µM; actives 0.34% (n = 200,000); AID 1032; in the data active means activation above about 22%
SRC3 TRFRET art = TR-FRET artefact, counter-screen to PPARgamma/SRC-3 agonist assay; PPARgamma/SRC-3 format; active compounds read high; TR-FRET ratio at 8 µM; actives 0.39% (n = 99,000); AID 1048
PPARg SRC1 recr = promotes SRC-1 coactivator recruitment by human PPARgamma; PPARgamma-SRC-1 coactivator recruitment biochemical assay; activation, % at 8 µM; actives 0.41% (n = 200,000); in the data active means activation above about 19%
SRC1 TRFRET art = TR-FRET artefact, counter-screen to PPARgamma/SRC-1 agonist assay. actives 0.34% (n = 99,000). TR-FRET detection artefact counter-screen, emission ratio; active compounds read high. TR-FRET ratio at 8 µM; in the data active means TR-FRET ratio above about 2300
TR-FRET SRC-2 ct = counter-screen for PPARgamma SRC-2 recruitment agonists: TR-FRET artefact; active compounds read high; TR-FRET ratio at 8 µM; actives 0.4% (n = 200,000); AID 1049
PPARg SRC3 recr = promotes SRC-3 coactivator recruitment by human PPARgamma | P37231 | AID 731 | activation, % at 8 µM | biochemical PPARgamma/SRC-3 coactivator recruitment assay | actives 0.26% (n = 200,000); in the data active means activation above about 23%
PPARg SRC2 conf = human PPARgamma SRC-2 recruitment agonism, confirmation; shares compounds with PPARg SRC3 recr; biochemical SRC-2 recruitment by PPARgamma; activation, % at 8 µM; actives 52% (n = 790); AID 1297; in the data active means activation above about 22%
PPARg SRC1 conf = confirmation of agonists of SRC-1 recruitment by human PPARgamma | activation, % at 8 µM | actives 43% (n = 790) | shares compounds with PPARg SRC3 recr | AID 1300 | PPARgamma–SRC-1 coactivator recruitment biochemical assay; in the data active means activation above about 20%
PPARg SRC3 ag = confirmation of agonists of SRC-3 recruitment by human PPARgamma. shares compounds with PPARg SRC3 recr. biochemical PPARgamma-SRC-3 coactivator recruitment, agonist mode. activation, % at 8 µM. actives 29% (n = 790); in the data active means activation above about 24%
Target sequence (P37231 whole entry, looked up): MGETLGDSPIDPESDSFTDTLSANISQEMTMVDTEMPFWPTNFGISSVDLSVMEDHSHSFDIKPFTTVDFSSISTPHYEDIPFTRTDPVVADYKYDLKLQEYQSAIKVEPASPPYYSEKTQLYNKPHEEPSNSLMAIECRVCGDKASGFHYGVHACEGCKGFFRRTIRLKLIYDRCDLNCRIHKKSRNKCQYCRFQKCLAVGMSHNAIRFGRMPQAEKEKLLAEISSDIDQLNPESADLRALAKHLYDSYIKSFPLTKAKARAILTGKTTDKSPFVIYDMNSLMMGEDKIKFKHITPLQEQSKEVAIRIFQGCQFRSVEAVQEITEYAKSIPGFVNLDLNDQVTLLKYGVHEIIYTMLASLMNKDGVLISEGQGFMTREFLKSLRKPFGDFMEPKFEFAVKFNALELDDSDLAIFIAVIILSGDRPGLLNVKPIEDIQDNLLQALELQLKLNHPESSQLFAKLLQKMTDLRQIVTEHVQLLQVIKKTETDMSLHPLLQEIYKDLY
Target sequence (Q9Y6Q9 whole entry, looked up): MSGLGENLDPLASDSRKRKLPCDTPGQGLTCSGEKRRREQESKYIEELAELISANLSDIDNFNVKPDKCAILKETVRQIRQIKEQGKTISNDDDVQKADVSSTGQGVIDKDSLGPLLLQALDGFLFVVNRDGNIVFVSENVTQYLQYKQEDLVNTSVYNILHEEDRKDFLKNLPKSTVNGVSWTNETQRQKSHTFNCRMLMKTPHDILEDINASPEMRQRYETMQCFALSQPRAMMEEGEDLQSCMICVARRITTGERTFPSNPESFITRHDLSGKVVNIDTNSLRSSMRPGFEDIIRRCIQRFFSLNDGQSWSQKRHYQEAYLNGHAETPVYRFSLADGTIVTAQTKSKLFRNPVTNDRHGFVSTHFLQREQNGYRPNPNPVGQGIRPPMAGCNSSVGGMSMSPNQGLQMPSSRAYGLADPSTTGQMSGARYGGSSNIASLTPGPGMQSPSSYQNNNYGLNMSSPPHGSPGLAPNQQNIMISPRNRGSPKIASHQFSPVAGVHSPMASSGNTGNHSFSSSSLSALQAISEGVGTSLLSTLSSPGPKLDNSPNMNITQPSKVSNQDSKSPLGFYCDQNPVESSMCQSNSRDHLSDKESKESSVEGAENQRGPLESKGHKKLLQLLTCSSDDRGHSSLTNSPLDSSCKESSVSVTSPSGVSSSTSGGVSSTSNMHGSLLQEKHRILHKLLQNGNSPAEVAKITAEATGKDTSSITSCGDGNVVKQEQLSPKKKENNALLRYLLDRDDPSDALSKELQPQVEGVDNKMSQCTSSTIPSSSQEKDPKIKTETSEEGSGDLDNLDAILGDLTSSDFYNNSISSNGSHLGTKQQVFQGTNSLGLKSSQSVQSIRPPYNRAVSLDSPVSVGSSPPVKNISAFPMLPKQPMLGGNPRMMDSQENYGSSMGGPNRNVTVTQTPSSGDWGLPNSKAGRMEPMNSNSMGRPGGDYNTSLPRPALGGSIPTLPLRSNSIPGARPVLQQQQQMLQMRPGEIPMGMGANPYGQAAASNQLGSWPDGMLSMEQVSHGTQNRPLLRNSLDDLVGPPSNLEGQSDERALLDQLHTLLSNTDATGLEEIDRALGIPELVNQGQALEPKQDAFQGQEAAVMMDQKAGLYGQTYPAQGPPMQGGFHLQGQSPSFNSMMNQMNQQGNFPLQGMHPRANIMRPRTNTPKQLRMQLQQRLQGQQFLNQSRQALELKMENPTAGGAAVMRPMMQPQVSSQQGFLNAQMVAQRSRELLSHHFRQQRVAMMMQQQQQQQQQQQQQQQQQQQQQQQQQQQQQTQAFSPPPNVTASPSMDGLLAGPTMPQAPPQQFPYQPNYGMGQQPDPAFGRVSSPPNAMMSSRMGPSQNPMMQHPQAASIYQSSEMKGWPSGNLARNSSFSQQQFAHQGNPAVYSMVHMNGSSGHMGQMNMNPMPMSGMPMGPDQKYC
Large screens that a line does not name were inactive (follow-up assays come after a bar, where shown). A selection: hits, their analogues and other compounds. The true share with any hit is near 0.9%. Unless noted, no stated cut-off is given here; in the data, active means TR-FRET ratio above about 2000; inactive means the rest.

CC(NS(=O)(=O)c1ccc(Cl)cc1)C(=O)NCCC1=CCCCC1 (stereo not drawn)	none
N#CCCSc1ncnc2c1oc1ccccc12	PPARg SRC2 recr 41, PPARg SRC1 recr 20, TR-FRET SRC-2 ct 2279, PPARg SRC3 recr 36 (no result: SRC3 TRFRET art, SRC1 TRFRET art) | PPARg SRC2 conf 31 | PPARg SRC1 conf 21 | PPARg SRC3 ag inactive
O=c1c(Cl)c(N2CCN(S(=O)(=O)c3ccc(F)cc3)CC2)cnn1-c1cccc(Cl)c1	PPARg SRC1 recr 47, PPARg SRC3 recr 45 (no result: SRC3 TRFRET art, SRC1 TRFRET art) | PPARg SRC2 conf 45 | PPARg SRC1 conf 39 | PPARg SRC3 ag 24
COC(=O)CSc1nc(C)c(Oc2ccccc2)c(=O)[nH]1	none (no result: SRC3 TRFRET art, SRC1 TRFRET art)
Nc1ccc(Nc2nc(-c3ccncc3)cs2)cc1	PPARg SRC3 recr 32.7 (no result: SRC3 TRFRET art, SRC1 TRFRET art) | PPARg SRC2 conf inactive | PPARg SRC1 conf inactive | PPARg SRC3 ag inactive
COc1ccccc1-c1n[nH]c(=S)n1-c1ccccc1	PPARg SRC2 recr 63, PPARg SRC1 recr 62, TR-FRET SRC-2 ct 2941, PPARg SRC3 recr 84 (no result: SRC3 TRFRET art, SRC1 TRFRET art) | PPARg SRC2 conf 57 | PPARg SRC1 conf 39 | PPARg SRC3 ag 39
CS(=O)(=O)N1CCN(c2nc(-c3ccccc3)cs2)CC1	none (no result: SRC3 TRFRET art, SRC1 TRFRET art)
CS(=O)(=O)c1nc(-c2ccc(Br)cc2)cc(-c2ccccc2)c1C#N	PPARg SRC1 recr 53, TR-FRET SRC-2 ct 2843, PPARg SRC3 recr 111 (no result: SRC3 TRFRET art, SRC1 TRFRET art) | PPARg SRC2 conf 66 | PPARg SRC1 conf 49 | PPARg SRC3 ag 39
O=C(Nn1c(O)c(C=C2N=c3ccccc3=N2)sc1=S)c1cccc(Cl)c1	PPARg SRC3 recr 27 (no result: SRC3 TRFRET art, SRC1 TRFRET art) | PPARg SRC2 conf 23 | PPARg SRC1 conf inactive | PPARg SRC3 ag inactive
Nc1ccc(N2CCN(c3ccc(Cl)c(Cl)c3)CC2)cc1	none
CCN(C(=O)COC(=O)c1cc(-c2cccc3ccccc23)nc2ccccc12)C1CCS(=O)(=O)C1 (stereo not drawn)	PPARg SRC2 recr 22.2, SRC3 TRFRET art 2078 | PPARg SRC2 conf inactive | PPARg SRC1 conf inactive | PPARg SRC3 ag inactive
CNC(=S)N1N=C(c2ccc(C)cc2)CC1c1ccc(OC)cc1 (stereo not drawn)	none (no result: SRC3 TRFRET art, SRC1 TRFRET art)
O=C(O)c1cc(-c2ccc3c(c2)OCO3)nc2ccc(Br)cc12	PPARg SRC2 recr 31.0, SRC3 TRFRET art 2538, PPARg SRC1 recr 32.9, SRC1 TRFRET art 2873, TR-FRET SRC-2 ct 2330, PPARg SRC3 recr 22.6 | PPARg SRC2 conf inactive | PPARg SRC1 conf inactive | PPARg SRC3 ag inactive
COc1ccc(N(C(=O)c2cnccn2)C(C(=O)NC2CCCCC2)c2ccc(O)cc2)cc1 (stereo not drawn)	none
CC(C)CC(=O)NC(=S)Nc1cccc2nsnc12	PPARg SRC2 recr 86.8, SRC3 TRFRET art 4035, PPARg SRC1 recr 135.4, SRC1 TRFRET art 5013, TR-FRET SRC-2 ct 3677, PPARg SRC3 recr 62.1 | PPARg SRC2 conf 136.6 | PPARg SRC1 conf 104.9 | PPARg SRC3 ag 81.0
Cn1cc(Cl)c(-c2n[nH]c(=S)n2-c2ccccc2)n1	PPARg SRC2 recr 35, SRC3 TRFRET art 2184, PPARg SRC1 recr 30, SRC1 TRFRET art 2497, TR-FRET SRC-2 ct 2159 | PPARg SRC2 conf 27 | PPARg SRC1 conf inactive | PPARg SRC3 ag inactive
O=C1CCC(=O)N1c1ccc(-c2nc3ccccc3s2)cc1	PPARg SRC2 recr 24.7, PPARg SRC1 recr 27.7 | PPARg SRC2 conf inactive | PPARg SRC1 conf inactive | PPARg SRC3 ag inactive
CCN(CC)c1ccc(NC(=O)c2cnn(CC)c2)cc1	PPARg SRC2 recr 22, PPARg SRC3 recr 27 (no result: SRC3 TRFRET art, SRC1 TRFRET art) | PPARg SRC2 conf inactive | PPARg SRC1 conf inactive | PPARg SRC3 ag inactive
Cc1ccc(NS(=O)(=O)c2cc(C(=O)NCCSc3ccc(C)cc3)ccc2C)cc1	PPARg SRC1 recr 19.5 (no result: SRC3 TRFRET art, SRC1 TRFRET art) | PPARg SRC2 conf inactive | PPARg SRC1 conf inactive | PPARg SRC3 ag inactive
COCCOC(=O)c1c(C)oc2ccc(OC(=O)COc3c(F)c(F)c(F)c(F)c3F)cc12	none (no result: SRC3 TRFRET art, SRC1 TRFRET art)
CCSc1oc(-c2ccccc2)nc1S(=O)(=O)c1ccccc1	none (no result: SRC3 TRFRET art, SRC1 TRFRET art)
O=c1c2oc3ccccc3c2[nH]c(=S)n1-c1ccc(F)cc1	PPARg SRC2 recr 26.0, SRC3 TRFRET art 2296, SRC1 TRFRET art 2641, TR-FRET SRC-2 ct 2177 | PPARg SRC2 conf inactive | PPARg SRC1 conf inactive | PPARg SRC3 ag inactive
COC(=O)Cn1c(=NC(=O)c2cc(-c3cccs3)nc3ccccc23)sc2cc(S(N)(=O)=O)ccc21	none
Cc1nn(C)c(-c2n[nH]c(=S)n2-c2ccccc2)c1Cl	SRC3 TRFRET art 2211, PPARg SRC1 recr 24, TR-FRET SRC-2 ct 2081 | PPARg SRC2 conf inactive | PPARg SRC1 conf inactive | PPARg SRC3 ag inactive
